# Source: PubChem BioAssay (Center for Chemical Genomics, University of Michigan)
# Dicer processing: blocks human Dicer maturation of pre-miR-21; cat-ELCCA pre-miR-21 Dicer processing, chemiluminescence; active compounds read high; z-score at 25 µM; actives 6% (n = 47,000); AID 1347074; in the data active = z-score above about 3, passing the limit was not always enough;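 also: plate controls were vehicle for no effect and no enzyme for full effect; higher signal means more uncleaved substrate so more Dicer inhibition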
# Target sequence (Q9UPY3 whole entry, looked up): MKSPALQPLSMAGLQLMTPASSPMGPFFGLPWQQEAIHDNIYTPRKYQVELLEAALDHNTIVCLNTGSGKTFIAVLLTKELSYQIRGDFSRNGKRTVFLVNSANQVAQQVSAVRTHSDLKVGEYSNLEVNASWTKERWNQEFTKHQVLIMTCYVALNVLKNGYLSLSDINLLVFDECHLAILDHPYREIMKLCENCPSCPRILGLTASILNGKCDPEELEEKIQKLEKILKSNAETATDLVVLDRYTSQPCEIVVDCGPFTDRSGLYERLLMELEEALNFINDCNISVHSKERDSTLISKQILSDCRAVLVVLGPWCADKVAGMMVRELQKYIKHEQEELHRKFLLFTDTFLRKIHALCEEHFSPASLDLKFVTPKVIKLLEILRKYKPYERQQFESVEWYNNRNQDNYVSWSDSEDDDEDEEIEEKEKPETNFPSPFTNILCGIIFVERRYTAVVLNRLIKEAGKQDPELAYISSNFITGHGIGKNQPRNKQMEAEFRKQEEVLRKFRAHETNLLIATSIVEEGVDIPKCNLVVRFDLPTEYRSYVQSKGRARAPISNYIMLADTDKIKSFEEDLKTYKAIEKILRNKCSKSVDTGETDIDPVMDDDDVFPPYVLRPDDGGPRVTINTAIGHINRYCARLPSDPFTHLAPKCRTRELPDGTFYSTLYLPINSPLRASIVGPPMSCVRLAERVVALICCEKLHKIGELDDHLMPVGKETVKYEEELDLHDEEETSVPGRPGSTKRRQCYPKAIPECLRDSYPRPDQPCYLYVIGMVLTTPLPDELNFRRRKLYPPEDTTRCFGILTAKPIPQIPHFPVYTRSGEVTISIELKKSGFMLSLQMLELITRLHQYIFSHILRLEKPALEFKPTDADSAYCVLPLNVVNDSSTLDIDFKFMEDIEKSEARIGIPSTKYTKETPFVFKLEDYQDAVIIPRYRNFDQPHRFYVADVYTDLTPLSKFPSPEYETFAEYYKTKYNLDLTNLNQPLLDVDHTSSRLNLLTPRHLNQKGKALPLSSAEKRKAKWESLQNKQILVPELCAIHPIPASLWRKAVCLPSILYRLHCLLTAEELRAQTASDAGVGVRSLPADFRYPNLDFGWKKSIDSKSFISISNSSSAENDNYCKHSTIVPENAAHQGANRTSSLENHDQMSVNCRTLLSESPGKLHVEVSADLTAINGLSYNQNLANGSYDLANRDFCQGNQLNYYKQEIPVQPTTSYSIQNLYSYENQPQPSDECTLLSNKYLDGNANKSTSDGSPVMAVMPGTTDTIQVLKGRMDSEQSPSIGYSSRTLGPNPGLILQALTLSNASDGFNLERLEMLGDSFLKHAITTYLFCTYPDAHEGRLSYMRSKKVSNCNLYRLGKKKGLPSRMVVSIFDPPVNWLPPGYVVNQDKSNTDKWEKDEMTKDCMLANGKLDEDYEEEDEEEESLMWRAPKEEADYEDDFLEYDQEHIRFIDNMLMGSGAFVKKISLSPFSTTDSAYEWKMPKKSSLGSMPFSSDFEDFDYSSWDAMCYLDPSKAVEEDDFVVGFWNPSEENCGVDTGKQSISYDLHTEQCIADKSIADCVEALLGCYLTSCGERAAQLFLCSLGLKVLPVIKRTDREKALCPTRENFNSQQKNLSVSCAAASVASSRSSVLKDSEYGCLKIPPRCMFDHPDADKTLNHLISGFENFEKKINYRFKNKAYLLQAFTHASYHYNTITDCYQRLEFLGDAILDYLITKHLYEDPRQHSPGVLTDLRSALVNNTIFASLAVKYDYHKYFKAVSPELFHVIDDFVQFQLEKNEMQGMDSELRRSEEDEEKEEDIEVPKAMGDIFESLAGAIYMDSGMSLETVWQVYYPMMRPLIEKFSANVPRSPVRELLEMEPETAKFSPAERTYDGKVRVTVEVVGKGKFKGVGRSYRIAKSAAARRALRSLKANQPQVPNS
# * marks the source's active call; other numbers are inactive results. The sample as a whole holds a higher share of hits than the screen did.
SMILES,Dicer processing
CCn1ccnc1C(O)c1ccc(C)cc1 (stereo not given),3.06*
Cc1[nH]c2[nH]n(-c3ccccc3)c(=O)c2c(=O)c1Cc1ccc(C(C)C)cc1,-0.9
N#Cc1c(OCC(F)(F)F)ccc(S(=O)(=O)Oc2ccc([N+](=O)[O-])cc2)c1OCC(F)(F)F,-0.54
Cn1c(=O)c2c(ncn2CC(=O)N2CCCC2)n(C)c1=O,-0.45
COc1ccc(OC)c(C(=O)c2ccc(N)cc2)c1,1.91
COC(=O)c1cc(-c2ccc(S(=O)(=O)N3CCN(Cc4ccccc4)CC3)cc2)c(C(F)(F)F)s1,-1.66
O=C(NC(=O)c1ccccc1Cl)c1ccccc1O,0.32
Cc1cccc(-c2nc(N)nc(N)n2)c1,-0.46
O=c1cc(CSc2ccc(Cl)cc2)[nH]n1-c1ccccc1,35.1
O=C(NNC(=S)NCC1CC1)C1CC1,3.41*
S=c1[nH]nc2nc(-c3ccccc3)c(-c3ccccc3)nn12,-0.34
N#C/C(=N\OC(=O)c1ccc(C(F)(F)F)cc1)S(=O)(=O)c1cccs1,5.45*
COC(=O)c1ccc(NS(=O)(=O)c2ccc3c4c(cccc24)C(=O)N3)cc1,-0.47
CCN1C(=O)C(O)(CC(=O)c2c(C)cc(C)cc2C)c2ccccc21 (stereo not given),3.5*
CC1CCc2c(sc(NC(=O)c3ccco3)c2C(=O)N2CCOCC2)C1 (stereo not given),3*
Cn1c(=O)n(C)c2cc(S(=O)(=O)NC3CCCCC3)ccc21,-0.28
O=C(O)c1ccc(N2C(=O)CC(N3CCOCC3)C2=O)cc1 (stereo not given),-1.67
CC(=O)OC1CCC2=C3CCC4(C)CCCC4C3CC(OC(C)=O)C2(C)C1 (stereo not given),-0.2
OCCCNc1ncnc2c1sc1nc(-c3ccccc3)c3c(c12)CCCC3,-0.45
CCCNC(=O)NNC(=O)C(C)n1nnc(N2CCOCC2)n1 (stereo not given),1.15
CC(C)Oc1cc(C(F)(F)F)nc2ccc(CSCCO)cc12,0.02
CCOC(=O)N1CCN(CC(O)COc2cc(C)ccc2C(C)C)CC1 (stereo not given),3.48*
CCOC(=O)c1c(NC(=O)CCC(=O)O)sc2c1CCC(C(C)(C)C)C2 (stereo not given),-0.72
O=C1CC(Nc2ccc(N3CCCCC3)cc2)C(=O)N1c1ccccc1F (stereo not given),3.31*
Cn1c(=O)c2c(nc(NCCN)n2Cc2ccc(F)cc2)n(C)c1=O,1.31
SMILES,Dicer processing
CCc1ccc(C2c3c(oc4cc(C)c(C)cc4c3=O)C(=O)N2CCCN(C)C)cc1 (stereo not given),0.58
O=C(Oc1cccc2cccnc12)c1ccc(Br)cc1,4.56*
CC(C)C(CO)NC(=O)Oc1ccccc1 (stereo not given),0.59
Cc1occc1-c1cc(N)n(-c2cccc(Cl)c2Cl)n1,0.56
CSC(=Nc1cccc(C(F)(F)F)c1)N1CCCC1,2.44
COc1ccc(/C=C2/C(=O)Nc3ccccc32)cc1,-0.18
CC1=C(C(=O)OCCc2ccccc2)C(c2ccc(C)s2)C2=C(CC(C)(C)CC2=O)N1 (stereo not given),-0.16
Cc1ccc(N2C(=O)c3oc4ccccc4c(=O)c3C2c2cccc(Br)c2)nc1 (stereo not given),2.88
Cc1ccc(S(=O)(=O)N2CCN(C(=O)CSc3nnc(N)s3)C2)cc1,0.03
CC(C)(C)c1ccc(NC(=O)Nc2sccc2-n2cccc2)cc1,6.39*
CCOC(=O)C1=C(C)N2CCN=C2S1,0.91
Cc1ccc(-c2c3c(=O)n(C)c(=O)n(C)c3cn2-c2cc(C)c(C)cc2N)cc1,-0.04
CC(C)CSc1nc2ccccc2n1CC(=O)O,3.21*
CNC(=O)N(CCS(=O)(=O)c1ccc(Cl)cc1)Cc1cccs1,-2.51
O=C(Nc1ccc(Oc2ccc(NC(=O)c3ccccc3Cl)cc2)cc1)c1ccccc1Cl,-0.87
Fc1ccccc1CN1CCN(CC2CC=CCC2)CC1 (stereo not given),-0.94
COc1ccc(-c2cc(-c3cccs3)[nH]c(=S)c2C#N)cc1,1.06
COc1cccc(Nc2nc3ccccc3s2)c1,0.59
N#C/C(=N\OS(=O)(=O)c1ccc(Cl)cc1)S(=O)(=O)c1cccs1,-0.56
CCOC(=O)C1CCN(C(=O)Nc2ccc(F)cc2F)CC1,-0.78
CCN(CC)C(=O)Cn1cc(C(=O)c2ccco2)c2ccccc21,-0.38
Cn1nnnc1SCC(=O)NC1Cc2ccccc2C1,1.44
Cc1cc(Oc2ccc(=O)n(C)n2)nc(SCC(N)=O)n1,0.67
O=C(OCc1ccccc1)C1=NNC2C(=O)N(c3ccc(Br)cc3)C(=O)C12 (stereo not given),3.55*
C=CCSc1nnc2c(n1)OC(/C=C/c1cccs1)N(C(C)=O)c1ccccc1-2 (stereo not given),-1.59
SMILES,Dicer processing
O=CN(O)CCCP(=O)(O)O,0.67
CCN(CC)CCn1c(NCc2ccccn2)nc2ccccc21,1.69
COc1ccc(O)c(C2=NN3C(C2)c2ccccc2OC3c2cccc(F)c2)c1 (stereo not given),5.23*
COc1ccc(C2CC(=O)C3=C(C2)Nc2ccccc2NC3c2ccc(OC(C)=O)cc2)cc1OC (stereo not given),-0.1
Cn1nc(-c2ccccc2)cc1NC(=O)Nc1ccc(OCc2ccccc2)cc1,0.53
Cc1ccc(C(=O)CC2(O)C(=O)N(CCc3ccccc3)c3ccc(Cl)cc32)o1 (stereo not given),5.15*
S=C(Nc1ccc(N2CCOCC2)nc1)Nc1cc(Cl)ccc1Cl,0.43
CC(C)(C)NC(=S)Nc1cc(C(F)(F)F)cc(C(F)(F)F)c1,-0.68
Cc1ccc2c(c1)OC(c1ccc(N(C)C)cc1)N2 (stereo not given),-0.36
O=C(O)CSc1nnc2c3ccccc3n(CCc3ccccc3)c2n1,2.26
C=CCn1c2ccccc2c2nnc(SCC(=O)Nc3cc(C)on3)nc21,0.28
Cn1c(SCC(O)c2ccc(F)cc2)nnc1-c1ccc2ccccc2c1 (stereo not given),-0.89
COc1ccc(-c2nnc(-c3ccc(C)cc3)o2)cc1OC,2.52
COc1ccc(C(=O)Oc2ccc3c(c2)C(C)=CC(C)(C)N3)cc1OC,-0.52
Cc1cc2oc(-c3ccccc3C(=O)O)cc(=O)c2cc1C,-0.1
O=C1/C(=C/c2ccncc2)COc2ccccc21,-1.04
COc1ccc(-c2nc(C#N)c(N3CCCCC3)o2)cc1,-0.28
Cc1cc2nc(-c3cccc(Br)c3)cc(C(F)(F)F)n2n1,-1.47
Cc1ccc(C(=O)CC2(O)C(=O)N(Cc3ccccc3C)c3ccc(Cl)cc32)o1 (stereo not given),1.31
Cc1cc(C)c2ccc(C3C(=O)c4ccc(O)cc4C3=O)nc2c1 (stereo not given),3.13*
O=C(NCc1ccccc1)N1CC2C=CC1C2 (stereo not given),6.22*
CC(=O)Nc1cc(N2CC(C)CC(C)C2)c(F)cc1[N+](=O)[O-] (stereo not given),28.1*
C=CCN1C(=O)C(O)(CC(=O)c2ccc3c(c2)OCCO3)c2ccccc21 (stereo not given),0.54
Cc1cccc(-n2ncc3c2ncn2nc(COc4c(C)cccc4C)nc32)c1,0.18
O=C(CSc1nc2ccccc2nc1N1CCOCC1)Nc1ccccc1F,1.72
SMILES,Dicer processing
COc1ccc(C(C[N+](=O)[O-])Sc2ccc(N)cc2)cc1 (stereo not given),-3.88
CCOC(=O)C1CCN(S(=O)(=O)c2sc3ccc(Cl)cc3c2C)CC1,-0.13
Cn1c(=O)c2c(ncn2CC(=O)NCCN2CCOCC2)n(C)c1=O,-0.37
CCc1ccc2nc(Nc3nc(CSc4nnc(C)s4)cc(=O)[nH]3)nc(C)c2c1,3.07*
CC(=O)OC(C(=O)O)C(OC(C)=O)C(=O)Nc1ccc(Cl)cc1 (stereo not given),3.11*
CCCCSC1=C(C#N)C(=O)NC(c2ccc(N(C)C)cc2)S1 (stereo not given),-0.38
CCOC(=O)c1c([N+](=O)[O-])c(C(C)(C)C)[nH]c(=O)c1C#N,-0.56
O=C(O)C12CCC(C(=O)O)(CC1=O)C(=O)C2,-0.91
COc1cc2c(cc1OC)C(c1ccc(F)cc1)CC(=O)N2 (stereo not given),0.86
O=C1C(=O)N(CCN2CCOCC2)C(c2cccnc2)/C1=C(\O)c1ccc(Br)cc1 (stereo not given),0.02
